Bioassay records as filed in PubChem.
Compounds with a hit are over-represented: about 31% of the library has one in this group of screens.
CYP2C19 inhib: inhibitors of human CYP2C19 | P33261 | CYP2C19 Supersomes, luciferin-H EGE luminescence, 30 min | inhibition, % at 5 µM | actives 21% (n = 96,000);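 active means CYP2C19 inhibition above a set limit at 5 µM in the primary screen, cut at about 50% in these data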;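 further: plate controls were negative control wells for no effect and 2.5 mM tranylcypromine positive control for full effect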
CYP2C9 activ: activators of human CYP2C9 | P11712 | recombinant CYP2C9, luciferin-H conversion, luminescence; active compounds read high; factor 1 = untreated enzyme, 0 = blocked | activation factor at 5 µM | actives 1.4% (n = 96,000);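 active means activation factor of 2 or more for CYP2C9 at a 5 µM dose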;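 further: 0 = sulfaphenazole-blocked wells and 1 = vehicle-only wells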
PLAP act: human PLAP activation; P05187; purified PLAP enzyme, luminescent substrate read-out; active compounds read high; activation fold at 20 µM; actives 1.2% (n = 96,000); AID 696; in the data active means activation fold above about 2
Target sequence (P05187 whole entry, looked up): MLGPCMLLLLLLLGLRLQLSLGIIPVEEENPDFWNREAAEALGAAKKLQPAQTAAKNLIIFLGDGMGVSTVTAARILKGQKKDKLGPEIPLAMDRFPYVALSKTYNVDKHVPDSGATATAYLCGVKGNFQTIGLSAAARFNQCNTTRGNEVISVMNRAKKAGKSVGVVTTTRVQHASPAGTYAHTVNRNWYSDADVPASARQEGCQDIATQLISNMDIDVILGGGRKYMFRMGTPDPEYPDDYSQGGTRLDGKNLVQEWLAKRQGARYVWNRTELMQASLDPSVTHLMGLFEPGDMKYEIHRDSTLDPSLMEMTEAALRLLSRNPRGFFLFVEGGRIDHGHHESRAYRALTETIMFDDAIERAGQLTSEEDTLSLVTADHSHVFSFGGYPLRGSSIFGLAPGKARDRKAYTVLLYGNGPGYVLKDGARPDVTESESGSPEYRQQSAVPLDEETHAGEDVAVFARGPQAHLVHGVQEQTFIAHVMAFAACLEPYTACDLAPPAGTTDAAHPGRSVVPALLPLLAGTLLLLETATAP
CYP2C9 inh: blocks human cytochrome P450 2C9. P11712. CYP2C9 Supersomes, luciferin-H conversion, luminescence. inhibition, % at 5 µM. AID 777. actives 20% (n = 96,000);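 active means blocking of liver enzyme CYP2C9 beyond about 50% at 5 µM, limit read from the data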
CYP2C19 act: cytochrome P450 2C19 (human) activation; recombinant CYP2C19, luciferin-H EGE luminescence; active compounds read high; 0 = fully inhibited enzyme, 1 = untreated enzyme; activation factor at 5 µM; 96,000 tested, under 10 active;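 active means activation factor of at least 2 at 5 µM in the primary screen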;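 further: 0 = wells with 2.5 mM tranylcypromine and 1 = vehicle-only wells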
* = called active by the depositor.

COc1ccc(C(CC(=O)NCc2ccco2)c2ccc(F)cc2)cc1 (centres undefined) was read as CYP2C19 inhib 27.5, CYP2C9 activ 0.6, PLAP act 0.8, CYP2C9 inh 44.9 and CYP2C19 act 0.7.
For O=C(Cn1c(=O)oc2cc(S(=O)(=O)N3CCCC3)ccc21)NC1CCCc2ccccc21 (centres undefined) the results were CYP2C19 inhib 12.5, CYP2C9 activ 0.4, CYP2C9 inh 58.4* and CYP2C19 act 0.9.
For O=C(COc1ncnc2ccc(Br)cc12)NCc1ccc2c(c1)OCO2 the results were CYP2C19 inhib -5.0, CYP2C9 activ 0.8, PLAP act 0.9, CYP2C9 inh 18.5 and CYP2C19 act 1.1.
`CCn1c(SC(C)C)nnc1-c1c[nH]c2ccccc12` gave CYP2C19 inhib 80.8*, CYP2C9 activ 0.9, PLAP act 0.9, CYP2C9 inh 9.3 and CYP2C19 act 0.2.
Screening OCC#Cc1cnc2ccccc2c1 returned CYP2C19 inhib 26.9, CYP2C9 activ 0.8, PLAP act 1, CYP2C9 inh 15.4 and CYP2C19 act 0.7.
Screening COc1cc(NC(=O)CSc2nnc(C)s2)cc(OC)c1 returned CYP2C19 inhib 52.5*, CYP2C9 activ 0.6, PLAP act 0.9, CYP2C9 inh 37.7 and CYP2C19 act 0.5.
O=C1OCCC1Sc1nnc(-c2ccc3c(c2)OCO3)n1-c1ccccc1 (centres undefined) was read as CYP2C19 inhib 4.5, CYP2C9 activ 1, PLAP act 1.1, CYP2C9 inh 1.6 and CYP2C19 act 1.
Screening O=C(Nc1ccncc1)c1ccc(F)cc1 returned CYP2C19 inhib 88.0*, CYP2C9 activ 0.4, PLAP act 0.9, CYP2C9 inh 60.8* and CYP2C19 act 0.1.
For CCN(CC)C(=O)CSc1nnc(COc2ccccc2)n1CC the results were CYP2C19 inhib 27.9, CYP2C9 activ 0.9, PLAP act 1, CYP2C9 inh 13.6 and CYP2C19 act 0.7.
For N#CC1=C(N)Oc2n[nH]c(-c3ccc(F)cc3)c2C1c1cccnc1 (centres undefined) the results were CYP2C19 inhib 69.7*, CYP2C9 activ 0.5, PLAP act 2*, CYP2C9 inh 54.9* and CYP2C19 act 0.3.
Screening CCOC(=O)c1[nH]c(C)c(CN(Cc2ccco2)C(=O)C(F)(F)F)c1C returned CYP2C19 inhib -2.8, CYP2C9 activ 0.8, PLAP act 1, CYP2C9 inh 18.0 and CYP2C19 act 1.
For COc1ccccc1-c1nnc(SCC(=O)OC(C)C)o1 the results were CYP2C19 inhib 58.7*, CYP2C9 activ 1.3, PLAP act 1, CYP2C9 inh -34.0 and CYP2C19 act 0.4.
Fc1ccc(CN2CCN3CCCC3C2C2CCCCC2)cc1F (centres undefined) was read as CYP2C19 inhib 7.7, CYP2C9 activ 1, PLAP act 1.3, CYP2C9 inh -0.6 and CYP2C19 act 0.9.
CCOC(=O)c1c(C)[nH]c(C)c1C(=O)CSc1ncccn1 was read as CYP2C19 inhib 58.9*, CYP2C9 activ 0.5, PLAP act 0.8, CYP2C9 inh 47.4 and CYP2C19 act 0.4.
COc1cc(NC(=O)c2cc3sccc3n2C)cc(OC)c1 was read as CYP2C19 inhib 86.0*, CYP2C9 activ 0.2, PLAP act 0.9, CYP2C9 inh 79.9* and CYP2C19 act 0.1.
`Cc1ccc(C2N(C)c3ccccc3-c3nc4ccccc4n32)o1` (centres undefined) gave CYP2C19 inhib 86.9*, CYP2C9 activ 0.1, PLAP act 1.6, CYP2C9 inh 92.6* and CYP2C19 act 0.1.
`Cc1cccc(Oc2ncc(-c3ccc(Cl)cc3)cn2)c1` gave CYP2C19 inhib -1.5, CYP2C9 activ 1.2, PLAP act 1.3, CYP2C9 inh -16.1 and CYP2C19 act 1.
`CCOC(=O)c1cc(C(=O)Nc2ccccc2F)nn1C` gave CYP2C19 inhib 13.5, CYP2C9 activ 0.9, PLAP act 0.8, CYP2C9 inh 5.5 and CYP2C19 act 0.9.
For CC1(C(=O)NC2CCCCCCC2)CCC(=O)N1CCN1CCOCC1 (centres undefined) the results were CYP2C19 inhib 0.2, CYP2C9 activ 0.8, PLAP act 1, CYP2C9 inh 17.5 and CYP2C19 act 1.
COc1cccc(CNC(=O)Cn2cccc2)c1 was read as CYP2C19 inhib 45.8, CYP2C9 activ 0.8, PLAP act 1.3, CYP2C9 inh 22.1 and CYP2C19 act 0.5.
Cc1ccc(S(=O)(=O)C2CCOC2=O)cc1 (centres undefined) was read as CYP2C19 inhib -2.5, CYP2C9 activ 0.9, PLAP act 1.1, CYP2C9 inh 9.1 and CYP2C19 act 1.
`Cc1nn(-c2nc3ccccc3s2)c(N)c1Sc1ccc(F)cc1` gave CYP2C19 inhib 29.3, CYP2C9 activ 0.2, PLAP act 0.9, CYP2C9 inh 84.7* and CYP2C19 act 0.7.
Screening Cc1nn(Cc2c(F)c(F)c(F)c(F)c2F)c(C)c1NC(=O)c1ccc(COc2ccccc2Cl)o1 returned CYP2C19 inhib 53.2*, CYP2C9 activ 0.4, PLAP act 1.4, CYP2C9 inh 59.3* and CYP2C19 act 0.5.
CC1CCCCC1NS(=O)(=O)c1ccc(S(=O)(=O)N2CCCC2)cc1 (centres undefined) was read as CYP2C19 inhib 79.3*, CYP2C9 activ 0.2, PLAP act 1.4, CYP2C9 inh 79.4* and CYP2C19 act 0.2.
Screening Cn1c(CCNC(=O)c2ccc(Cl)cc2)n[nH]c1=S returned CYP2C19 inhib -2.4, CYP2C9 activ 1.1, PLAP act 1.1, CYP2C9 inh -5.7 and CYP2C19 act 1.
`COc1cc(CNc2cccc(F)c2)cc(Br)c1O` gave CYP2C19 inhib 16.5, CYP2C9 activ 0.9, PLAP act 1.4, CYP2C9 inh 13.6 and CYP2C19 act 0.8.
`CCSc1nnc(NC(=O)CSc2ncccn2)s1` gave CYP2C19 inhib 7.6, CYP2C9 activ 1, PLAP act 0.9, CYP2C9 inh -2.3 and CYP2C19 act 0.9.
Screening Cc1cc(C(=O)CSc2nnnn2-c2ccc(O)cc2)c(C)n1Cc1ccc2c(c1)OCO2 returned CYP2C19 inhib 99.0*, CYP2C9 activ 0.7, PLAP act 1.4, CYP2C9 inh 25.4 and CYP2C19 act 0.
For COc1cc(C2Nc3ccccc3C(=O)N2c2ccccc2)ccc1O (centres undefined) the results were CYP2C19 inhib 38.4, CYP2C9 activ 0.3, PLAP act 1.3, CYP2C9 inh 74.7* and CYP2C19 act 0.6.
For Cc1cccc(-c2noc(CN(C(=O)C(c3ccccc3)c3ccccc3)C(C)C)n2)c1 the results were CYP2C19 inhib 10.7, CYP2C9 activ 0.5, PLAP act 1.3, CYP2C9 inh 51.3* and CYP2C19 act 0.9.
Screening FC(F)(F)c1cccc(OCCOCCn2cncn2)c1 returned CYP2C19 inhib 85.9*, CYP2C9 activ 0.7, PLAP act 0.9, CYP2C9 inh 32.6 and CYP2C19 act 0.1.
